In PubChem BioAssay AID1159580 (chemical genetic matrix, 2015):
Out of some 5,500 compounds screened, about 2,000 (36%) were called active. Another 18% or so got no clear call; they are omitted. No stated cut-off is given here; in the data, active means normalized growth mostly below about 0.91 (no sharp cut-off); inconclusive means no clear call, values can overlap the other calls; inactive means mostly above about 0.92. This is one part of the list.

Assay: chemical genetic growth profiling, strain panel (AID 1159580);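 further: tested at 20 µM; growth read once vehicle control cultures reached saturation at 30 °C; 1 = growth at the plate median or of vehicle wells; lower values mean less growth of the strain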
Conditions: S. cerevisiae deletion strains, growth OD

Measured: normalized growth

Cc1ccc(-c2nc3ccc(C)cn3c2CC(=O)N(C)C)cc1
inactive: locus YAL021C, strain ccr4, hits give low values 1.06 | locus YAL026C, strain drs2, hits give low values 1.01 | locus YAL030W, strain snc1, hits give low values 1.02 | locus YBL061C, strain skt5, hits give low values 0.998 | locus YBR009C, strain hhf1, hits give low values 1.02 | locus YBR023C, strain chs3, hits give low values 0.989 | locus YBR171W, strain sec66, hits give low values 1.04 | locus YBR231C, strain swc5, hits give low values 0.966 | locus YBR279W, strain paf1, hits give low values 0.993 | locus YCL011C, strain gbp2, hits give low values 1.01 | locus YCL016C, strain dcc1, hits give low values 0.987 | locus YCL061C, strain MRC1, hits give low values 1.02 | locus YCL069W, strain vba3, hits give low values 1.02 | locus YCR088W, strain abp1, hits give low values 1.03 | locus YDL005C, strain med2, hits give low values 1.01 | locus YDL040C, strain nat1, hits give low values 1 | locus YDR001C, strain nth1, hits give low values 1.02 | locus YDR069C, strain doa4, hits give low values 1.01 | locus YDR137W, strain rgp1, hits give low values 1.05 | locus YDR159W, strain sac3, hits give low values 0.96 | locus YDR195W, strain ref2 1 | locus YDR297W, strain sur2, hits give low values 1 | locus YDR334W, strain swr1, hits give low values 1.02 | locus YDR335W, strain msn5, hits give low values 0.991 | locus YDR392W, strain spt3, hits give low values 0.939 | locus YEL003W, strain gim4, hits give low values 1.01 | locus YEL037C, strain rad23, hits give low values 1.01 | locus YEL061C, strain CIN8 (second series), hits give low values 1.01 | locus YER015W, strain faa2, hits give low values 1.02 | locus YER016W, strain bim1, hits give low values 1.01 | locus YER111C, strain swi4, hits give low values 1.03 | locus YER155C, strain BEM2 (second series), hits give low values 0.998 | locus YFR010W, strain ubp6, hits give low values 1.02 | locus YGL167C, strain pmr1, hits give low values 0.996 | locus YGL173C, strain kem1, hits give low values 1.01 | locus YGL227W, strain vid30, hits give low values 1.01 | locus YGL240W, strain doc1, hits give low values 1.09 | locus YGL253W, strain hxk2, hits give low values 0.999 | locus YHR013C, strain ard1, hits give low values 1.06 | locus YHR027C, strain rpn1, hits give low values 0.981 | locus YHR142W, strain chs7, hits give low values 1.03 | locus YJL092W, strain hpr5, hits give low values 1.02 | locus YJL095W, strain BCK1 (second series), hits give low values 1.01 | locus YJL115W, strain asf1, hits give low values 1.02 | locus YJL129C, strain trk1, hits give low values 1 | locus YJL154C, strain vps35, hits give low values 1.02 | locus YJL164C, strain tpk1, hits give low values 1.01 | locus YJL166W, strain qcr8, hits give low values 1.03 | locus YJL187C, strain SWE1, hits give low values 1.01 | locus YKL160W, strain elf1, hits give low values 0.997 | locus YKR026C, strain gcn3, hits give low values 1.02 | locus YKR091W, strain srl3, hits give low values 1.03 | locus YLL001W, strain dnm1, hits give low values 0.988 | locus YLL026W, hits give low values 0.999 | locus YLL041C, strain sdh2, hits give low values 1.01 | locus YLR027C, strain aat2, hits give low values 1.02 | locus YLR221C, strain rsa3, hits give low values 0.974 | locus YLR258W, strain gsy2, hits give low values 1.03 | locus YLR262C, strain YPT6 (second series), hits give low values 1.01 | locus YLR320W, strain mms22, hits give low values 0.991 | locus YLR342W, strain FKS1, hits give low values 0.987 | locus YLR357W, strain rsc2, hits give low values 1.01 | locus YLR370C, strain arc18, hits give low values 0.978 | locus YLR384C, strain iki3, hits give low values 0.975 | locus YML120C, strain ndi1, hits give low values 0.984 | locus YMR058W, strain fet3, hits give low values 1.02 | locus YMR125W, strain sto1, hits give low values 1.03 | locus YMR129W, hits give low values 0.978 | locus YMR205C, strain PFK2, hits give low values 1 | locus YMR231W, strain pep5, hits give low values 1.02 | locus YNL071W, strain lat1, hits give low values 1.03 | locus YNL209W, strain ssb2, hits give low values 0.995 | locus YNL248C, strain rpa49, hits give low values 1.02 | locus YNL322C, strain KRE1 (second series), hits give low values 1.03 | locus YNR049C, strain mso1, hits give low values 0.986 | locus YOR001W, strain rrp6, hits give low values 0.951 | locus YOR070C, strain gyp1, hits give low values 0.988 | locus YOR080W, strain dia2, hits give low values 0.998 | locus YOR083W, strain WHI5, hits give low values 0.969 | locus YOR106W, strain vam3, hits give low values 1.08 | locus YOR265W, strain rbl2, hits give low values 0.969 | locus YOR270C, strain vph1, hits give low values 1.07 | locus YOR290C, strain snf2, hits give low values 1.03 | locus YPL051W, strain arl3, hits give low values 1.02 | locus YPL078C, strain atp4, hits give low values 1.03 | locus YPL106C, strain sse1, hits give low values 1.12 | locus YPL240C, strain hsp82, hits give low values 0.982
